D2 PAM-1 – positive allosteric modulators of human D2 dopamine receptor; potentiation, % (concentration not given with the values); DiscoveRx D2 beta-arrestin cells, luminescence, 90 min; 100% = 57 uM dopamine signal; P14416; hit rate 0.23% among 360,000; in the data active = potentiation above about 50%; inconclusive = mostly about 30% to 49%
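D2 cells co-treated with compound plus 50 nM dopamine (EC20) for 90 min at 37 deg C to detect potentiation. Beta-arrestin recruitment was read as enzyme-fragment luminescence after 1 h at ambient temperature. Full response was set by 57 uM dopamine.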
D2 antagonist – antagonizes the human D2 dopamine receptor. hit rate 2% among 340,000. P14416. inhibition, % at 10 µM. HEK293 TREx D2 cells, calcium flux, dopamine EC80; in the data active = inhibition above about 30%; inactive = below that, where a call was filed; also: 0% is about no effect
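HEK293 T-REx D2 cells, tet-induced, calcium dye no-wash. Cpd pintool add, 180 s kinetic, then EC80 DA, 180 s kinetic. Ca flux read.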
D2 ag-1 – D2 dopamine receptor (human) agonism; HEK293 T-REx D2 cells, calcium flux agonist mode; activation, % at 2 µM; P14416; hit rate 0.53% among 340,000; AID 485358;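 active = activation over 3 SD above normal in the single-dose calcium agonist read, cut at about 30% in these data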; also: 0% is about no effect
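Tetracycline-induced HEK293 Trex cells with D2 receptor force-coupled to calcium signaling, plated overnight at 30 C and loaded with no-wash calcium dye. Calcium flux read kinetically for 180 s after compound addition; responses flag agonists.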
D2 PAM-2 – D2 dopamine receptor (human) potentiation | hit rate 0.34% among 340,000 | potentiation, % at 10 µM | HEK293 T-REx D2, calcium flux, EC20 dopamine potentiation | AID 485347 | P14416;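 active = potentiation over 3 SD above the plate norm, cut at about 30% in these data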; also: 0% is about no effect
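Primary screen. Calcium kinetics in induced HEK293 T-REx D2 cells: compound pre-addition 180 s, EC20 dopamine, 180 s more.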
D2 ag-2 – human D2 receptor agonism in beta-arrestin assay; P14416; DiscoveRx PathHunter D2 beta-arrestin, luminescence, 90 min; 100% = 57 uM dopamine signal; activation, % (no concentration beside the values); hit rate 0.084% among 360,000; in the data active = activation above about 40%; inconclusive = between about 15% and that limit
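Agonist mode: compounds alone added to overnight-plated D2 PathHunter cells for 90 min at 37 C, with 57 uM final dopamine (EC100) defining full response. Beta-arrestin recruitment detected by chemiluminescent reagent, read after 1 h at ambient temperature.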
D3 ag – activates human D3 dopamine receptor beta-arrestin recruitment; shares compounds with D2 ag-1; DiscoveRx D3 beta-arrestin cells, luminescence, 90 min; Potency, µM (titrated, usually from 76.9 µM), for the others: top-dose activation, usual class: activators; hit rate 4% among 2,300; AID 720506;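 also: potency is read from the fitted curve at half-maximal effect; 100% = dopamine control response; nearly all actives have a fitted effect of over 70% in size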
Target sequence (P35462 whole entry, looked up): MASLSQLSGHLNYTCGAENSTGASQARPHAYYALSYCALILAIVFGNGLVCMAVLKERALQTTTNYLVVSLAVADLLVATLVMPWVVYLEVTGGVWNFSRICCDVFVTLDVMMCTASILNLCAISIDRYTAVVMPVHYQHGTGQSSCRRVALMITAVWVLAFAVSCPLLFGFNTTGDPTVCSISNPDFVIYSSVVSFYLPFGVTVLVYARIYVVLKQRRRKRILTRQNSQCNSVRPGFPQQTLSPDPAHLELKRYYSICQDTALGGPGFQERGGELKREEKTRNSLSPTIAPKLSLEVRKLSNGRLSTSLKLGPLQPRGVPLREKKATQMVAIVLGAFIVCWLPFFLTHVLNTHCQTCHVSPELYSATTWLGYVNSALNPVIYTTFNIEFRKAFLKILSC
D2 ag-3 – activates human D2 dopamine receptor in D3 counterscreen | shares compounds with D2 ag-1 | DiscoveRx PathHunter D2 beta-arrestin, luminescence, 90 min; response scale: percent relative to full dopamine signal | hit rate 5.9% among 2,300 | Potency, µM (highest dose often 76.9 µM), inactives show at the highest dose activation, most hits filed as activators; also: potency is read from the fitted curve at half-maximal effect; % of control where 0% means no effect; nearly all actives have a fitted effect of over 70% in size
* hit, by the source's call; ! = not confirmed by another sample. In the library only some 2.4% were active in any assay of this set; here they are far more common. Unless noted, calls follow the shape of the dose curve; as a rule, active = well fitted activation curve with a large enough effect; inconclusive = small, poorly fitted or top-dose-only effect; inactive = flat fitted curve, though single readings scatter.

CC(C)(C)c1ccc(C(=O)N2CCN(Cc3cc(=O)n4nc(-c5ccccc5F)sc4n3)CC2)cc1 was read as D2 ag-1 1 and D2 PAM-2 -4.
Screening CCc1ccc2c(CC(=O)NNC(=O)c3ccncc3)coc2c1 returned D2 PAM-1 2, D2 antagonist -4, D2 ag-1 0, D2 PAM-2 -5, D2 ag-2 5, D3 ag -2% and D2 ag-3 -5%.
For COc1cccc(CN2CCN(C(=O)c3ccco3)CC2)c1 the results were D2 PAM-1 inconclusive, D2 antagonist 82*, D2 ag-1 84*, D2 PAM-2 -17, D2 ag-2 70*, D3 ag 78% and D2 ag-3 8.9µM*.
CCOC(=O)C1(Cc2cccc(OC)c2)CCCN(C(=O)CCN2CCCO2)C1 (stereo not given) was read as D2 PAM-1 6, D2 antagonist 6, D2 ag-1 -2, D2 PAM-2 -8 and D2 ag-2 -3.
Screening NC(=O)c1nn(CC(=O)Nc2cccc(S(=O)(=O)N3CCCCCC3)c2)c(=O)c2ccccc12 returned D2 PAM-1 -4, D2 antagonist -9, D2 ag-1 1, D2 PAM-2 21 and D2 ag-2 9.
`CCSc1nc2c(c(=O)[nH]1)C(C(C)C)C(C#N)=C(N)O2` (stereo not given) gave D2 PAM-1 1, D2 antagonist -10, D2 ag-1 45*, D2 PAM-2 0, D2 ag-2 -2, D3 ag -3% and D2 ag-3 -2%.
For CCOC(=O)c1c(-c2ccc(Cl)cc2)csc1NC(=O)CNCc1ccco1 the results were D2 PAM-1 -6, D2 antagonist 18, D2 ag-1 51*, D2 PAM-2 -26, D2 ag-2 -1, D3 ag -4% and D2 ag-3 -1%.
`CCOc1ccc(NC(=O)CN(C)C(=O)C2CSC3(C)CCC(=O)N23)cc1OCC` (stereo not given) gave D2 PAM-1 0, D2 antagonist 9, D2 ag-1 0, D2 PAM-2 -3, D2 ag-2 1, D3 ag -2% and D2 ag-3 -1%.
Screening O=C(CCN1CCN(c2ccccc2F)CC1)Nc1ccc2c(c1)OCO2 returned D2 PAM-1 3, D2 antagonist 86*, D2 ag-1 80*, D2 PAM-2 -19, D2 ag-2 inconclusive, D3 ag inconclusive and D2 ag-3 inconclusive.
Screening CC(C)CCn1nnnc1CN1CCN(c2ccccc2)CC1 returned D2 PAM-1 -6, D2 antagonist 50*, D2 ag-1 52*, D2 PAM-2 -19, D2 ag-2 4, D3 ag -7% and D2 ag-3 10%.
CC(C(O)c1ccc(O)cc1)N1CCC(Cc2ccccc2)CC1 (stereo not given) was read as D2 PAM-1 -34, D2 antagonist 77*, D2 ag-1 33*!, D2 PAM-2 -26, D2 ag-2 -3, D3 ag -19% and D2 ag-3 3%.
Screening CC(C)(C)C1CCc2onc(C(=O)Nc3sc4c(c3C(N)=O)CCCC4)c2C1 (stereo not given) returned D2 ag-1 1 and D2 PAM-2 -1.
Screening CCN(CC)CCCNC(=O)CC1Sc2ccccc2NC1=O (stereo not given) returned D2 PAM-1 -5, D2 antagonist 17, D2 ag-1 22, D2 PAM-2 -10, D2 ag-2 1, D3 ag -13% and D2 ag-3 6%.
Screening Cn1c(CN2CCCCC2)nc2cc(NC(=O)c3cccc(Br)c3)ccc21 returned D2 PAM-1 -6, D2 antagonist 9, D2 ag-1 -1, D2 PAM-2 -7 and D2 ag-2 -2.
For Cc1ccc2c(c1)N(C(C)C(=O)NCc1ccc3c(c1)OCO3)C(=O)CO2 (stereo not given) the results were D2 PAM-1 -3, D2 antagonist 16, D2 ag-1 0, D2 PAM-2 -7, D2 ag-2 5, D3 ag -1% and D2 ag-3 -1%.
Screening O=C(CCn1c(=O)c2cccn2c2ccccc21)Nc1ccc(F)cc1 returned D2 PAM-1 -22, D2 antagonist 61*, D2 ag-1 1, D2 PAM-2 5 and D2 ag-2 -4.
Screening O=C(c1ccc2c(c1)OCO2)N1CCCC(c2ccccc2)C1 (stereo not given) returned D2 PAM-1 -7, D2 antagonist 55*, D2 ag-1 23, D2 PAM-2 -4, D2 ag-2 2, D3 ag 23% and D2 ag-3 26%.
Screening O=C(c1ccc2c3c(cccc13)CC2)C1CCCN(C(=O)c2ccc[n+]([O-])c2)C1 (stereo not given) returned D2 PAM-1 -5, D2 antagonist 22, D2 ag-1 0, D2 PAM-2 0, D2 ag-2 2, D3 ag -7% and D2 ag-3 -3%.
`OC1(CNCc2ccccc2)C2CC3CC(C2)CC1C3` (stereo not given) gave D2 PAM-1 -14, D2 antagonist 56*, D2 ag-1 49*, D2 PAM-2 -19, D2 ag-2 1, D3 ag -16% and D2 ag-3 4%.
Screening Cc1ccc(C(=O)/C=C/Nc2ccc(S(=O)(=O)Nc3cc(C)nc(C)n3)cc2)cc1 returned D2 PAM-1 6, D2 antagonist 17, D2 ag-1 -1, D2 PAM-2 -19, D2 ag-2 -1, D3 ag -4% and D2 ag-3 2%.
CCOC(=O)N1CCN(C/C(Cl)=C/c2ccccc2)CC1 was read as D2 PAM-1 2, D2 antagonist 8, D2 ag-1 49*, D2 PAM-2 -21, D2 ag-2 inconclusive, D3 ag -1% and D2 ag-3 16%.
Screening COC(=O)c1ccc(NC(=O)CCn2cccn2)cc1 returned D2 ag-1 0 and D2 PAM-2 -1.
Screening CC(C)(C)C(=O)NC(=S)NNC(=O)c1sc2ccccc2c1Cl returned D2 PAM-1 -9, D2 antagonist 57*, D2 ag-1 146*, D2 PAM-2 9, D2 ag-2 -11, D3 ag -26% and D2 ag-3 -12%.
For CN(C)CCCCOc1ccccc1F the results were D2 PAM-1 -13, D2 antagonist -1, D2 ag-1 0, D2 PAM-2 -6 and D2 ag-2 -2.
COc1ccc(C(OCC(O)CNCCc2ccccc2)c2ccc(OC)cc2)cc1 (stereo not given) was read as D2 PAM-1 -18, D2 antagonist 8, D2 ag-1 51*, D2 PAM-2 -17, D2 ag-2 -6, D3 ag -5% and D2 ag-3 9%.
Screening COc1cccc(-n2cc(CN(C)Cc3nc(Cc4ccccc4)no3)cn2)c1 returned D2 PAM-1 -4, D2 antagonist 5, D2 ag-1 11, D2 PAM-2 7 and D2 ag-2 -2.
O=C(Nc1ccc(-c2nc3ccccc3o2)cc1)c1cc(-n2cnnc2)ccc1Cl was read as D2 PAM-1 19, D2 antagonist 7, D2 ag-1 0, D2 PAM-2 9, D2 ag-2 2, D3 ag inconclusive and D2 ag-3 6%.
Cc1ccc(C2=CC(=O)C[C@H](c3ccc(F)cc3)C2)cc1 was read as D2 PAM-1 -7, D2 antagonist 8, D2 ag-1 0, D2 PAM-2 16 and D2 ag-2 -7.
